This note sets out measurements from PubChem BioAssay (EPA / NIEHS).

Records with an inconclusive call do not appear. Activity calls are given as the source filed them. The calls were made as follows: active = hit-call score of the fitted dose curve at least 0.9, where 1 is the maximum; inconclusive = response in the unintended direction; inactive = score below 0.9.

Read-out in the test: sulfotransferase (SULT2A), SULT2A1 (gene 6822)
Nature of the test: CLD_SULT2A_24hr: CellzDirect (CLD) Gene Expression Assay for sulfotransferase (SULT2A) at 24 hours (AID 2283694).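 As to AC50: potency for increased SULT2A1 mRNA level as induction over DMSO baseline.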 As for the experimental part: CLD_24hr is a cell-based, multiplexed-readout assay that uses hepatocyte, a human liver primary cell, with measurements taken at 24 hours after chemical dosing in a 96-well plate.CLD_SULT2A_24hr is one of 16 assay component(s) measured or calculated from the CLD_24hr assay. It is designed to make measurements of mRNA induction, a form of inducible reporter, as detected with chemiluminescence signals by Quantitative Nuclease Protection Assay (qNPA) technology.Data from the assay component CLD_SULT2A_24hr was analyzed at the endpoint, CLD_SULT2A_24hr, in the positive analysis fitting direction relative to DMSO as the negative control and baseline of activity. Using a type of inducible reporter, gain-of-signal activity can be used to understand changes in the reporter gene as they relate to the gene SULT2A1. Furthermore, this assay endpoint can be referred to as a primary readout. To generalize the intended target to other relatable targets, this assay endpoint is annotated to the transferase intended target family, where subfamily is sulfotransferase.
Human hepatocyte cultures were treated daily for two consecutive days with fresh dosing solutions containing appropriate concentrations of the 320 ToxCast chemicals (chemical identities were blinded to CellzDirect and other ToxCast collaborators), vehicle control (0.2% DMSO), and positive control inducers as summarized in Table 1. Due to the large number of treatment groups and chemicals examined, the ToxCast chemicals were divided into two groups (spanning two independent cultures of hepatocytes from separate donor preparations (Hu778: ToxCast plates 1 and 2; Hu776: ToxCast plates 3 and 4). Each preparation of human hepatocyte cultures was treated with respective vehicle control, medium only control, set of six positive controls/reference chemicals for the five hepatic receptor pathways, and a subset of eight of the ToxCast chemicals (indoxacarb, pyrithiobac-sodium, norflurazon, cyhalofop-butyl, methomyl, thiram, acetochlor, and propiconazole). These replicate data, coupled with internal replicates designed within the blinded ToxCast chemical library, provided additional data to evaluate interindividual differences between hepatocyte preparations and their potential impact on chemical profiles.Cell morphology and integrity were evaluated using phase-contrast microscopy as an indicator of hepatocyte cell health (Tyson & Green, 1987). Cultures for each treatment group (i.e., media, vehicle [0.2% DMSO], positive control inducers [multiple concentrations], and the ToxCast chemicals [multiple concentrations]) were observed and cell morphology was assessed relative to vehicle control cultures at each harvest time point (0, 6, 24, or 48 h). […] Images were evaluated at the conclusion of the study to assess changes in cell integrity and account for the effects of chemical exposure on uncharacteristic changes in concentration-dependent gene expression profiles. The results from these determinations of apparent cytotoxicity were annotated (yes/no) alongside the corresponding qNPA data for reference.At the conclusion of each treatment period, hepatocyte cultures (96-well) were washed with 1 volume of HBSS, lysed by addition of 25 ul ArrayPlate lysis buffer (HTG, Tucson, AZ), and 70 ul/well of Denaturation Oil, denatured by incubation at 95C for 10 min, and frozen at approximately -70C until analysis by nuclease protection assay (qNPA) (Roberts et al., 2007). For qNPA analysis, cell lysates were thawed at 50C for approximately 30 min, qNPA probes were added, and samples were incubated at 95C for 10 min to begin the detection process by denaturing the target RNA, dissociating the duplexes and secondary structure hybridization. At the conclusion of the hybridization period, S1 nuclease reagent was added to each sample to digest all nonprotected nucleotides at 50C for 60-90 min. […]
`CSC(=O)c1c(C(F)F)nc(C(F)(F)F)c(C(=O)SC)c1CC(C)C`: the AC50 was 7.07 µM (active).

In the case of `Cn1c(-c2ccccc2)cc(-c2ccccc2)[n+]1C`, the AC50 is 8.08 µM (active).

As to `COc1cc(Cl)c(OC)cc1Cl`, the outcome was inactive.

For the molecule `Cc1cnc(C2=NC(C)(C(C)C)C(=O)N2)c(C(=O)O)c1` (stereo not given), the call was inactive.

For `CC(C)Nc1nc(Cl)nc(NC(C)C)n1`, the call was inactive.

With `Cc1nc(N(C)C)nc(OC(=O)N(C)C)c1C`, the molecule was classed as inactive.

Take `CC1(C)CON(Cc2ccccc2Cl)C1=O`: the outcome was inactive.

For the molecule `CCCC(=NOCC)C1=C(O)CC(CC(C)SCC)CC1=O` (stereo not given), the call was inactive.

Take `O=C(Nc1ccccc1-c1ccc(Cl)cc1)c1cccnc1Cl`: the result was inactive.

For `CC(C)Oc1cccc(NC(=O)c2ccccc2C(F)(F)F)c1`, the result was inactive.

As for `OC(c1ccc(Cl)cc1)(c1ccc(Cl)cc1)C(Cl)(Cl)Cl`, the AC50 was 20 µM (active).

Regarding `CC1(C)C(C=C(Cl)Cl)C1C(=O)OC(C#N)c1cccc(Oc2ccccc2)c1` (stereo not given), the outcome was inactive.

Take `CC(C)C1(C)N=C(c2ncccc2C(=O)O)NC1=O` (stereo not given): the molecule was classed as inactive.

On to `O=c1n(Cl)c(=O)n(Cl)c(=O)n1Cl`, for which the outcome was inactive.

For the molecule `CCCCC(C#N)(Cn1cncn1)c1ccc(Cl)cc1` (stereo not given), the molecule was called inactive.

As to `CCSC(=O)N1CCCCCC1`, the result was inactive.

Turning to `COC(=O)N(C(=O)N1CO[C@@]2(C(=O)OC)Cc3cc(Cl)ccc3C2=N1)c1ccc(OC(F)(F)F)cc1`, the molecule was classed as inactive.

On to `CCN(CC)c1nc(C)cc(OP(=S)(OC)OC)n1`, for which the molecule was called inactive.

With `CC(C)(C)C(=O)C(Oc1ccc(Cl)cc1)n1cncn1` (stereo not given), the molecule was classed as inactive.

For `CCOP(=O)(OCC)Oc1nc(Cl)c(Cl)cc1Cl`, the molecule was called inactive.

As for `CC1(C)CCC(=Cc2ccc(Cl)cc2)C1(O)Cn1cncn1` (stereo not given), the outcome was inactive.

Regarding `CCCCOCN(C(=O)CCl)c1c(CC)cccc1CC`, the molecule was called inactive.

Take `Clc1cccc(C(Cl)(Cl)Cl)n1`: the call was inactive.

For the molecule `CC(C)NC(=O)N1CC(=O)N(c2cc(Cl)cc(Cl)c2)C1=O`, the molecule was classed as inactive.

On to `CN=C=S`, for which the outcome was inactive.

As to `COC(=O)NC(=S)Nc1ccccc1NC(=S)NC(=O)OC`, the call was inactive.

Consider `CCN(CC)C(=O)C(C)Oc1cccc2ccccc12` (stereo not given), for which the molecule was classed as inactive.

For `CCOc1cc(C(C)(C)C)ccc1C1COC(c2c(F)cccc2F)=N1` (stereo not given), the molecule was called inactive.

With `COc1ccc(-c2ccccc2)cc1NNC(=O)OC(C)C`, the AC50 was 33.5 µM (active).

Consider `CCCN(CC)CC1COC2(CCC(C(C)(C)C)CC2)O1` (stereo not given), for which the AC50 is 3.97 µM (active).

Consider `CCOc1nc(F)cc2nc(S(=O)(=O)Nc3c(Cl)cccc3Cl)nn12`, for which the AC50 was 5.51 µM (active).

`C=C(C)CN(CC)c1c([N+](=O)[O-])cc(C(F)(F)F)cc1[N+](=O)[O-]`: the result was inactive.

For `CS(=O)(=O)c1cc(C(F)(F)F)ccc1C(=O)c1cnoc1C1CC1`, the outcome was inactive.

With `CC1(C)C(C(=O)OC(C#N)c2cccc(Oc3ccccc3)c2)C1(C)C` (stereo not given), the molecule was classed as inactive.

In the case of `COC(=O)NS(=O)(=O)c1ccc(N)cc1`, the call was inactive.

For `CO/N=C(/C1=NOCCO1)c1ccccc1Oc1ncnc(Oc2ccccc2Cl)c1F`, the molecule was called inactive.

In the case of `COc1cc(OC)nc(NC(=O)NS(=O)(=O)c2ncccc2OCC(F)(F)F)n1`, the result was inactive.

Take `COP(=O)(OC)O/C(C)=C/C(=O)N(C)C`: the call was inactive.

`O=C(O)c1c(Cl)ccc2cc(Cl)cnc12`: the molecule was called inactive.

Take `CCOP(=S)(OCC)Oc1nc(Cl)n(C(C)C)n1`: the molecule was classed as inactive.

The AC50 is the midpoint of the concentration-response curve, whichever way the signal moves.
